The results in this text go back to PubChem BioAssay (NCI).

Structures are written as SMILES. Values joined by “and” are separate entries in the source; they are usually repeats but may differ in a detail not shown here. Identical values can stand only once. Compounds without any hit were thinned out: in the full panel of roughly 83,000, 20% have a hit.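 48-hour exposure, single concentration, 96-well plates; percent growth endpoint where 0 means no net growth. Active: below 10.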 Values without a mark were called inactive. Active and inactive are the calls of the source.

This assay concerns HOP-92 NSCLC. Description: NCI-60 one-dose screen, 48 h (100 = growth as untreated, 0 = no growth, -100 = all killed). As to conditions: 10 µM unless noted.
With `CC[C@H](C)[C@H](NC(=O)[C@H](CCCCN)NC(=O)[C@H](CCCCN)NC(=O)[C@@H](NC(=O)[C@@H](NC(=O)[C@@H](N)Cc1cnc[nH]1)[C@@H](C)CC)[C@@H](C)CC)C(=O)N[C@@H](CCCNC(=N)N)C(=O)N[C@H](C(=O)N[C@@H](Cc1c[nH]c2ccccc12)C(=O)N[C@@H](Cc1ccc(O)cc1)C(=O)N[C@@H](CCCNC(=N)N)C(=O)N[C@@H](CCCCN)C(=O)N[C@@H](C)C(=O)N[C@@H](Cc1c[nH]c2ccccc12)C(=O)N[C@@H](Cc1cnc[nH]1)C(=O)N[C@H](C(=O)N[C@@H](CC(C)C)C(=O)NCC(=O)N[C@@H](CCCCN)C(=O)N[C@H](C(N)=O)C(C)C)C(C)C)[C@@H](C)O`, the growth was 56.7%.
For the molecule `O=S(=O)(Nc1cc(Sc2cccc3cccnc23)c(O)c2ccccc12)c1ccc(F)cc1`, the growth is 4.76% (active).
On to `COc1ccc2c(c1)CCNC21C(=O)Nc2c(Br)cc(Br)cc21` (stereo not drawn), for which the growth is 93.2%.
Regarding `CCCn1nc(C(=O)N2CCCCC2)c2c1CCC(N1CCC(c3ccncc3)CC1)C2` (stereo not drawn), the growth was 111%.
In the case of `C=C1C(=O)O[C@@H]2[C@H]3[C@H](COC(C)=O)[C@@H](OC(C)=O)C[C@H]3C(=C)[C@@H](O)C[C@@H]12` it was 99.8%; in that of `CC(=O)N1N=C(c2ccc(F)cc2)CC1c1sc(N(C)Cc2ccccc2)nc1Cl` (stereo not drawn), 85.9%.
On to `O=C(/C=C/c1ccc([N+](=O)[O-])cc1)c1ccccc1`, for which the growth was 75.9%.
Consider `COc1ccc(C(CC(=O)c2ccc3c(c2)OCO3)C(=O)O)cc1OC` (stereo not drawn), for which the growth was 108% and 101%.
